Assay outcomes: PubChem, The Scripps Research Institute Molecular Screening Center
rCAG RNA binder = binders of r(CAG) RNA repeats, primary screen, biochemical, fluorescence; r(CAG) RNA repeat, TO-PRO-1 dye displacement fluorescence; inhibition, % at 3 µM; actives 1.3% (n = 370,000); AID 651821, 2012;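 active means inhibition above the plate cutoff, the mean of all test compounds on that plate plus 3 SD, cut at about 35% in these data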;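 further: higher means more dye released from RNA so lower well fluorescence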
UHRF1 MBD2 ctr = UHRF1 methylated DNA binding inhibitors, primary screen, counter-screen for MBD2 inhibitor project, biochemical, TR-FRET, human UHRF1, single concentration; inhibition, % at 4.4 µM; AID 687016, 2013; UHRF1 binding to methylated oligo; E3 ubiquitin-protein ligase UHRF1 (Homo sapiens), Q96T88; actives 0.75% (n = 370,000);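 further: UHRF1 SRA domain binding a hemimethylated CpG hairpin DNA probe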
ABHD5 PLIN5 PPI = ABHD5-PLIN5 interaction inhibitors, primary screen, cell lysate, split luciferase complementation, luminescence; Perilipin-5 (Homo sapiens) + 1-acylglycerol-3-phosphate O-acyltransferase ABHD5 (Homo …; Split G. princeps luciferase complementation, 4 h; inhibition, % at 4 µM; actives 0.78% (n = 360,000);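 active means inhibition above the mean inhibition across every tested compound plus 3 SD, cut at about 22% in these data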
Target sequence (Q00G26 whole entry, looked up): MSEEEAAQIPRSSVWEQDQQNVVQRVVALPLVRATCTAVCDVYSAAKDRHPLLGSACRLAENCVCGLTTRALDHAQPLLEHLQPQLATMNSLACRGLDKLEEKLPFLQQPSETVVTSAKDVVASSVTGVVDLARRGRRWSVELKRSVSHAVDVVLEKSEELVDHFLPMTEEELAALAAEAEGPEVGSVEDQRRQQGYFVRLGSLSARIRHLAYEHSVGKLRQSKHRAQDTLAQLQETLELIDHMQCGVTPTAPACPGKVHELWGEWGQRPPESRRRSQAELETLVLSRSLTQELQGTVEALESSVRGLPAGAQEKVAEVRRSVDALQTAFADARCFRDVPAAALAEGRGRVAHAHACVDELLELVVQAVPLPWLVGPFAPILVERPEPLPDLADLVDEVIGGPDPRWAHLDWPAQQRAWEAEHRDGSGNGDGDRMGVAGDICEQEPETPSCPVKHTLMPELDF
Target sequence (Q8WTS1 whole entry, looked up): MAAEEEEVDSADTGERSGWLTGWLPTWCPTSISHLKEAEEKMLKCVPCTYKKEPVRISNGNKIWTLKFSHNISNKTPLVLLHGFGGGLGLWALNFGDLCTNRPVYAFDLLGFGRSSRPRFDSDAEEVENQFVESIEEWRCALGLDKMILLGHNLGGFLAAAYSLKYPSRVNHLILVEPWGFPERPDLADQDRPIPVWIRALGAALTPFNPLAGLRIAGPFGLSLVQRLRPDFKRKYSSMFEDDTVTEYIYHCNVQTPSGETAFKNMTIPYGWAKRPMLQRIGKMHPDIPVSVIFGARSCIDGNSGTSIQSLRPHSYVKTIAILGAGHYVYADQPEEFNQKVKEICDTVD
PRMT1 FP inh = PRMT1 methyltransferase inhibitors, primary screen, biochemical, fluorescence polarization; Protein arginine N-methyltransferase 1 (Homo sapiens), Q99873; recombinant PRMT1, activity-based probe fluorescence polarization; inhibition, % at 2.79 µM; actives 1.3% (n = 370,000);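 active means inhibition above about 21% made by adding two undisclosed values, limit read from the data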
MBD2 DNA inh = inhibitors of MBD2 binding to methylated DNA, primary screen, biochemical, TR-FRET, DNA-binding domain, human; Methyl-CpG-binding domain protein 2 (Homo sapiens), Q9UBB5; MBD2 binding to methylated oligonucleotide; inhibition, % at 4.4 µM; actives 0.31% (n = 370,000); in the data active means inhibition above about 13%
LEDGF integ inh = blockers of LEDGF/p75-dependent integrase strand transfer – biochemical, TR-FRET, high throughput, primary screen. AID 743269, 2014. actives 0.64% (n = 370,000). TR-FRET IN-LEDGF/p75 DNA integration, Eu/Cy5. inhibition, % at 3.7 µM;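 active means inhibition above the screen-wide mean plus 3 SD, cut at about 13% in these data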;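 further: signal is the Cy5 over europium emission ratio at 671 and 618 nm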
UHRF1 DNA bind = UHRF1 methylated DNA binding inhibitors, counter-screen for MBD2 inhibitor project, biochemical, TR-FRET, human UHRF1; shares compounds with MBD2 DNA inh; UHRF1 binding to methylated oligonucleotide; inhibition, % at 4.4 µM; actives 25% (n = 1,000); AID 720530, 2013;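 further: UHRF1 SRA domain binding a labeled hemimethylated CpG hairpin DNA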
MBD2 confirm = inhibitors of MBD2 binding to methylated DNA, confirmation, biochemical, TR-FRET, DNA-binding domain, human; shares compounds with MBD2 DNA inh; TR-FRET MBD2-DBD binding to methylated oligonucleotide; inhibition, % at 4.4 µM; actives 26% (n = 1,000); in the data active means inhibition above about 14%
Hits are given with their value; – = inactive; · = no result shown. Shown are actives, neighbours in structure and some others; about 4.1% of the full set was active somewhere. Unless noted, no stated cut-off is given here; in the data, active means inhibition above about 21%; inactive means the rest.

SMILES	rCAG RNA binder	UHRF1 MBD2 ctr	ABHD5 PLIN5 PPI	PRMT1 FP inh	MBD2 DNA inh	LEDGF integ inh	UHRF1 DNA bind	MBD2 confirm
N#C/C(C(=O)N1CCCCC1)=C1\Nc2ccccc2S1	–	–	–	–	–	–	·	·
Cc1[nH][nH]c(=O)c1C(c1cc(Br)ccc1O)c1c(C)[nH][nH]c1=O	–	–	–	–	53.4	–	–	–
COCC(=O)OCC(=O)N1N=C(c2ccc(Cl)cc2)CC1c1ccco1 (centres undefined)	–	–	–	–	–	–	·	·
CC1(C)CC(=O)C=C(NCc2ccco2)C1	–	–	–	–	35	–	–	–
O=C(O)c1cc([N+](=O)[O-])ccc1NCc1ccccc1	–	–	–	–	–	–	·	·
COc1ccc(C(=O)N2CCC[C@@H]2C(=O)N2CCC[C@@H]2C(=O)NCc2ccccc2)cc1F	–	–	·	–	–	–	·	·
Cc1ccccc1OCC(=O)NS(=O)(=O)c1ccc(Cl)cc1	–	–	–	–	14	–	–	–
COc1ccc(Cl)cc1NC(=S)N1CCC(c2ccc(C)cc2)C1 (centres undefined)	–	–	–	–	22.8	–	–	–
O=c1sc2ccccc2c(=O)n1Cc1ccccc1F	–	–	–	–	–	–	·	·
Cc1ccc(S(=O)(=O)NNC(=O)c2ccncc2)cc1	–	–	–	–	23	–	–	–
COc1cc2sc3cc(NCC[C@@H]4CCCN4C)ccc3c(=O)c2cc1OC	–	–	–	–	18	–	–	22
COc1ccc(NC(=O)N(C)C[C@H]2OCc3cnnn3CCCC(=O)N([C@H](C)CO)C[C@@H]2C)c(OC)c1	–	–	·	–	–	–	·	·
COC(CNC(=O)c1cn(C)c2ccc(S(=O)(=O)N(C)C3CCCCC3)cc2c1=O)OC	–	–	–	–	26	–	–	–
COc1ccc(NCc2cc3ccccc3[nH]c2=O)cc1	–	–	–	–	–	–	·	·
CCCCC(=O)N1CCN(C(=O)c2ccc3nc(C)n(C4CCCC4)c3c2)CC1	–	–	·	–	–	–	·	·
CCCC[C@H]1C2CC(OC(=O)Nc3ccc(Cl)cc3)C(C2)[C@H]2CCCCN21 (some centres undefined)	–	–	·	–	–	–	·	·
O=C(NCc1cccc(Cl)c1)c1ccc(-n2ccnc2)c2ccoc12	–	21.7	–	–	13.7	–	–	–
COc1cccc(NC(=O)CN(C)C(=O)c2cc3c(s2)CCC3)c1	–	55	·	–	27	–	30	26
O=C(Nc1ccc(F)c(C(F)(F)F)c1)Nc1nnc(-c2ccncc2)s1	·	–	·	–	14.7	–	–	–
C[C@H]1C2CC(OC(=O)Nc3ccc(F)cc3)C(C2)[C@H]2CCCCN21 (some centres undefined)	–	–	·	–	–	–	·	·
Cc1ccc(S(=O)(=O)N2CN(CC3CCCO3)c3nc4ccccc4nc32)c(C)c1 (centres undefined)	–	–	–	–	–	–	·	·
O=C(OCc1cc(=O)n2ccsc2n1)c1ccccc1NCCO	–	29	–	–	31	–	–	–
C[C@H]1CN([C@@H](C)CO)C(=O)Cc2cc(NC(=O)C3CC3)ccc2O[C@H]1CN(C)Cc1ccc(Oc2ccccc2)cc1	–	–	–	–	16.6	–	–	–
CN1CCCCC(NC(=O)C23CC4CC(CC(C4)C2)C3)C1=O (centres undefined)	–	–	·	–	–	–	·	·
O=C(CSc1nc2[nH]c(=O)cc(O)c2s1)Nc1nncs1	–	–	–	–	23	–	–	–
SMILES	rCAG RNA binder	UHRF1 MBD2 ctr	ABHD5 PLIN5 PPI	PRMT1 FP inh	MBD2 DNA inh	LEDGF integ inh	UHRF1 DNA bind	MBD2 confirm
O=C(CC(=O)c1ccccc1)Nc1ccc([N+](=O)[O-])cc1	–	–	–	–	–	–	·	·
O=C(c1ccc(N2CCOCC2)cc1[N+](=O)[O-])N1CCOCC1	–	–	–	–	13.9	–	–	–
COc1ccc(N2CCN(CCNS(=O)(=O)c3c(C(C)C)cc(C(C)C)cc3C(C)C)CC2)cc1	–	–	·	–	–	–	·	·
Cc1ccc(S(=O)(=O)N(C)C)cc1NC(=O)CCc1ccccc1	–	–	–	–	21	–	–	–
COc1ccc(OC)c(S(=O)(=O)N(CCc2ccc(OC)c(OC)c2)Cc2cccs2)c1	–	–	·	–	–	–	·	·
COc1ccc(/C=C2/C(=O)N(c3ccccc3)N=C2C)cc1Br	–	–	–	–	15.2	–	–	–
CN(Cc1c(O)ccc2c1oc(=O)c1ccccc12)C1CCCCC1	–	–	–	–	20	–	–	–
CC1CCC2C(=O)N(c3cccc(OS(=O)(=O)c4ccccc4)c3)C(=O)C2C1 (centres undefined)	–	–	–	–	–	–	·	·
CCN(CC)C(=O)Cn1c2ccccc2c2nc3n(c(=O)c21)CCS3	·	–	·	–	–	–	·	·
CC1CCC(NCc2ccco2)CC1 (centres undefined)	–	–	–	–	18.0	–	–	–
C=CCn1c(SCC(N)=O)nc2scc(-c3ccc(C)o3)c2c1=O	–	–	–	–	14	–	–	–
Cc1ccccc1NC(=O)OC1CC2CC1[C@H]1CCCCN1[C@H]2Cc1ccccc1 (some centres undefined)	–	–	·	–	–	–	·	·
COc1ccc(-c2c(Cc3ccccc3)nc(NC(=O)c3ccccc3)n2C)cc1	–	–	·	–	–	–	·	·
CCN(CC)C(=O)c1ccc2sc([C@H]3C[C@H](O)[C@@H](CO)O3)nc2c1	–	–	–	–	21.1	–	–	–
CC(=O)Nc1ccc2c(c1)ncn2C1CCCCC1	–	–	–	–	34	–	–	–
Cc1cc(C)n(C(=O)/C(C#N)=C/N(C)C)n1	–	–	–	–	39	–	–	–
Cc1cccc(NC(=O)OC2CC3CC2[C@H]2CCCCN2C3)c1 (some centres undefined)	–	–	·	–	–	–	·	·
